# Records with an inconclusive call do not appear. Activity calls are given as the source filed them. Unless noted, calls come from the whole dose curve; as a rule, active = well fitted inhibition curve with a large enough effect; inconclusive = small, poorly fitted or top-dose-only effect; inactive = flat fitted curve, though single readings scatter.
# What was measured:
# [1] = qHTS profiling for inhibitors of Plasmodium falciparum proliferation (AID 504749);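 for activity, negative = inhibition: 0% = DMSO vehicle and full inhibition = artemisinin control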; for all read-outs here: nearly all actives have a fitted effect of over 60% in size; conditions: P. falciparum in erythrocytes, SYBR Green DNA, 72 h; for activity, negative = inhibition: at 28.7 µM (top of the series)
# In short: (§1)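 Three-day growth assay of blood-stage parasites in erythrocytes (0.3% parasitemia, 2.5% hematocrit) at 37 C, 5% CO2, quantified by SYBR Green DNA staining after overnight detergent lysis.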
# 3D7 = assay: as above; conditions: P. falciparum in erythrocytes, SYBR Green DNA, 72 h; series mostly up to 28.7 µM
# In short: as §1
# 7G8 = assay: as above; conditions: P. falciparum in erythrocytes, SYBR Green DNA, 72 h; series mostly up to 28.7 µM
# In short: as §1
# AA1029 = assay: as above; conditions: P. falciparum in erythrocytes, SYBR Green DNA, 72 h; series mostly up to 28.7 µM
# In short: as §1
# AS120 = assay: as above; conditions: P. falciparum in erythrocytes, SYBR Green DNA, 72 h; series mostly up to 28.7 µM
# In short: as §1
# ATS189 = assay: as above; conditions: P. falciparum in erythrocytes, SYBR Green DNA, 72 h; series mostly up to 28.7 µM
# In short: as §1
# ATS95 = assay: as above; conditions: P. falciparum in erythrocytes, SYBR Green DNA, 72 h; series mostly up to 28.7 µM
# In short: as §1
# C2A = assay: as above; conditions: P. falciparum in erythrocytes, SYBR Green DNA, 72 h; series mostly up to 28.7 µM
# In short: as §1
# [2] = qHTS for identification of novel therapeutic agents for treatment of microphthalmiaassociated transcription factor (MiT) renal cell carcinoma (RCC) (AID 1963991; calls by dose curve); conditions: CellTiter-Glo, 48 h; for z-score: stronger effect = lower value
# In short: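 Three TFE3-fusion RCC lines (UOK109, UOK124, UOK145), 500 cells/well in complete medium, were treated with MIPE 4.0 compounds for 48 hours at 37 C. Viability was by CellTiter-Glo luminescence, normalized to DMSO (100%) and empty wells (0%); curves fitted over 11 concentrations.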
# [3] = TFE3-RCC UOK109 viability, measured here: UOK109 Z-AUC
# [4] = TFE3-RCC viability, measured here: UOK124 Z-AUC
# [5] = TFE3-RCC viability, measured here: UOK145 Z-AUC
# Potency is the fitted concentration of half-maximal effect.
compound,measurement,setting,value
CC(C)NC(C)Cc1ccc(I)cc1 (stereo not drawn),"activity, negative = inhibition",[1]; parasite line A,11.4% (inactive)
same,"activity, negative = inhibition",[1]; parasite line B,-12.4% (inactive)
same,Potency,3D7,inactive
same,Potency,7G8,10 µM (active)
same,Potency,AA1029,inactive
same,Potency,AS120,inactive
same,Potency,ATS189,inactive
same,Potency,ATS95,inactive
same,Potency,C2A,inactive
CCCN1CCC[C@H](c2cccc(O)c2)C1,"activity, negative = inhibition",[1]; parasite line A,8.52% (inactive)
same,"activity, negative = inhibition",[1]; parasite line B,-0.779% (inactive)
same,Potency,3D7,inactive
same,Potency,AA1029,inactive
same,Potency,AS120,inactive
same,Potency,ATS189,inactive
same,Potency,ATS95,inactive
same,Potency,C2A,inactive
C[C@@H]1[C@H](O)[C@@H](C)C=CC=CCCC=CC=CC=CC=C[C@H](O[C@H]2O[C@@H](C)[C@H](O)[C@@H](N)[C@@H]2O)CC2O[C@](O)(C[C@@H](O)[C@H](O)CC[C@@H](O)C[C@@H](O)C[C@@H](O)CC(=O)O[C@H]1C)C[C@H](O)[C@H]2C(=O)O,z-score,[2]; [3],0.777
same,z-score,[2]; [4],0.659
same,z-score,[2]; [5],-1.57
COC(C)(C)CCCC(C)C/C=C/C(C)=C/C(=O)OC(C)C (stereo not drawn),Potency,ATS95,inactive
same,Potency,C2A,inactive
COc1cc2cc(c1Cl)N(C)C(=O)C[C@H](OC(=O)C(C)C)[C@]1(C)O[C@H]1[C@H](C)[C@@H]1C[C@@](O)(NC(=O)O1)[C@H](OC)C=CC=C(C)C2,z-score,[2]; [3],-2.37
same,z-score,[2]; [4],-3.1
same,z-score,[2]; [5],-1.62
O=C(O)C(Cl)Cl,"activity, negative = inhibition",[1]; parasite line A,7.93% (inactive)
same,"activity, negative = inhibition",[1]; parasite line B,-3.72% (inactive)
same,Potency,3D7,inactive
same,Potency,7G8,inactive
same,Potency,AA1029,inactive
same,Potency,AS120,inactive
same,Potency,ATS189,inactive
same,Potency,ATS95,inactive
same,Potency,C2A,inactive
NC(=O)CN1CC(O)CC1=O (stereo not drawn),"activity, negative = inhibition",[1]; parasite line A,3.26% (inactive)
same,"activity, negative = inhibition",[1]; parasite line B,7.69% (inactive)
same,Potency,3D7,inactive
same,Potency,7G8,inactive
same,Potency,AA1029,inactive
same,Potency,AS120,inactive
same,Potency,ATS189,inactive
same,Potency,ATS95,inactive
same,Potency,C2A,inactive
C1CCC(NC2CCCCC2)CC1,"activity, negative = inhibition",[1]; parasite line A,7.71% (inactive)
same,"activity, negative = inhibition",[1]; parasite line B,9.08% (inactive)
same,Potency,3D7,inactive
same,Potency,7G8,inactive
same,Potency,AA1029,inactive
same,Potency,AS120,inactive
same,Potency,ATS189,inactive
same,Potency,ATS95,inactive
same,Potency,C2A,inactive
O=[N+]([O-])c1ccc([As](=O)(O)O)cc1,Potency,[1]; parasite line A,6.31 µM (active)
same,Potency,[1]; parasite line B,6.31 µM (active)
same,Potency,3D7,10 µM (active)
same,Potency,7G8,3.55 µM (active)
same,Potency,AA1029,3.98 µM (active)
same,Potency,AS120,7.94 µM (active)
same,Potency,ATS189,7.08 µM (active)
same,Potency,ATS95,11.2 µM (active)
C=CCN1CC[C@]23CCCCC2[C@H]1Cc1ccc(O)cc13 (stereo partly drawn),"activity, negative = inhibition",[1]; parasite line A,18.6% (inactive)
same,"activity, negative = inhibition",[1]; parasite line B,4.44% (inactive)
same,Potency,3D7,inactive
same,Potency,7G8,11.2 µM (active)
same,Potency,AA1029,inactive
same,Potency,AS120,inactive
same,Potency,ATS189,inactive
same,Potency,ATS95,inactive
same,Potency,C2A,inactive
CCOC(=O)c1cncn1[C@H](C)c1ccccc1,z-score,[2]; [3],1.85
same,z-score,[2]; [4],0.442
same,z-score,[2]; [5],0.512
O=C(O)COc1ccccc1,"activity, negative = inhibition",[1]; parasite line A,-0.911% (inactive)
same,"activity, negative = inhibition",[1]; parasite line B,7.97% (inactive)
same,Potency,3D7,inactive
same,Potency,7G8,inactive
same,Potency,AA1029,inactive
same,Potency,AS120,inactive
same,Potency,ATS189,inactive
same,Potency,ATS95,inactive
same,Potency,C2A,inactive
c1ccc(C2(c3ccccc3)CC2C2=NCCN2)cc1 (stereo not drawn),"activity, negative = inhibition",[1]; parasite line A,-23% (inactive)
same,"activity, negative = inhibition",[1]; parasite line B,-12.8% (inactive)
same,Potency,3D7,inactive
same,Potency,AA1029,inactive
same,Potency,AS120,inactive
same,Potency,ATS189,inactive
same,Potency,ATS95,inactive
same,Potency,C2A,inactive
C[C@@]12OC(=O)[C@]1([C@@H](O)[C@@H]1C=CCCC1)NC(=O)[C@H]2CCCl,Potency,[2]; TFE3-RCC UOK109 viability,0.0662 µM (active)
same,z-score,[2]; [3],-1.51
same,z-score,[2]; [4],-3.3
same,z-score,[2]; [5],-2.86
NC1CC1c1ccccc1 (stereo not drawn),z-score,[2]; [3],0.891
same,z-score,[2]; [4],0.509
same,z-score,[2]; [5],0.821
CCCCCCCCCC(CC)c1ccc(S(=O)(=O)O)cc1 (stereo not drawn),"activity, negative = inhibition",[1]; parasite line A,4.98% (inactive)
same,"activity, negative = inhibition",[1]; parasite line B,0.132% (inactive)
same,Potency,3D7,inactive
same,Potency,7G8,inactive
same,Potency,AA1029,inactive
same,Potency,AS120,inactive
same,Potency,ATS189,inactive
same,Potency,ATS95,inactive
same,Potency,C2A,inactive
Oc1ccc2c3c1O[C@H]1c4[nH]c5c(c4C[C@@]4(O)[C@@H](C2)N(CC2CC2)CC[C@]314)C[C@@]1(O)[C@H]2Cc3ccc(O)c4c3[C@@]1(CCN2CC1CC1)[C@H]5O4,z-score,[2]; [3],0.682
same,z-score,[2]; [4],0.462
same,z-score,[2]; [5],0.385
CC(C)(O)C=CC(=O)[C@](C)(O)[C@H]1[C@H](O)C[C@]2(C)[C@@H]3CC=C4[C@@H](C=C(O)C(=O)C4(C)C)[C@]3(C)C(=O)C[C@@]12C,Potency,[2]; TFE3-RCC UOK109 viability,0.0833 µM (active)
same,z-score,[2]; [3],-3.73
same,z-score,[2]; [4],-2.29
same,z-score,[2]; [5],-2.28
C[C@@H]1O[C@@H](O[C@@H]2C=C3CC[C@@H]4[C@@H](CC[C@]5(C)[C@H](c6ccc(=O)oc6)CC[C@@]45O)[C@@]3(C)CC2)[C@H](O)[C@H](O)[C@H]1O,Potency,[2]; TFE3-RCC UOK109 viability,0.0209 µM (active)
same,z-score,[2]; [3],-3.96
same,z-score,[2]; [4],-3.13
same,z-score,[2]; [5],-3.36
COC1=CC(C)=C[C@@H](C)[C@@H](O)[C@@H](C)CC(C)=CC=C[C@H](OC)[C@H]([C@@H](C)[C@@H](O)[C@H](C)[C@@]2(O)C[C@@H](O)[C@H](C)[C@@H](C(C)C)O2)OC1=O,Potency,[2]; TFE3-RCC UOK109 viability,26.4 µM (active)
same,z-score,[2]; [3],-1.69
same,z-score,[2]; [4],-2.76
same,z-score,[2]; [5],-3.22
Cc1ccc(Cl)c(O)c1,"activity, negative = inhibition",[1]; parasite line A,9.64% (inactive)
same,"activity, negative = inhibition",[1]; parasite line B,15% (inactive)
same,Potency,3D7,inactive
same,Potency,7G8,inactive
same,Potency,AA1029,inactive
same,Potency,AS120,inactive
same,Potency,ATS189,inactive
same,Potency,ATS95,inactive
same,Potency,C2A,inactive
COc1ccc(CC2NCCc3cc(OC)c(OC)cc32)cc1OC (stereo not drawn),z-score,[2]; [3],0.368
same,z-score,[2]; [4],0.055
same,z-score,[2]; [5],0.8
C[C@]12CCC(=O)C(O)=C1CC[C@@H]1[C@H]3CCC(=O)[C@@]3(C)CC[C@@H]12,Potency,3D7,inactive
same,Potency,7G8,inactive
same,Potency,AS120,inactive
CC(=O)[O][Hg][c]1ccccc1,Potency,[1]; parasite line A,3.98 µM (active)
same,Potency,[1]; parasite line B,6.31 µM (active)
same,Potency,3D7,12.6 µM (active)
same,Potency,7G8,1 µM (active)
same,Potency,AA1029,4.47 µM (active)
same,Potency,AS120,3.98 µM (active)
same,Potency,ATS189,11.2 µM (active)
same,Potency,ATS95,4.47 µM (active)

# Source: PubChem BioAssay (NCATS)
